DT40 TDP1 no CPT – qHTS for Inhibitors of human tyrosyl-DNA phosphodiesterase 1 (TDP1): qHTS in cells in absence of CPT | DT40 Tdp1-/- hTDP1 cells, no CPT, ATP luminescence, 48 h | Potency, µM (top dose mostly 46.2 µM), inactives show at the highest dose activity change, negative = growth inhibition, most hits filed as inhibitors | 15% of 420,000 active | AID 686978, 2013; note: nearly all actives have a fitted effect of over 55% in size
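Seeded 400 DT40-hTDP1 cells/well (vehicle DMSO, no 20 nM CPT); pinned compounds; ≥48 hr at 37 °C; CellTiter-Glo luminescence as viability measure.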
HT1080-NT tox – kills 2HG-producing HT-1080-NT fibrosarcoma cells | HT-1080-NT fibrosarcoma viability, CellTiter-Glo ATP luminescence, 48 h | 1.6% of 360,000 active | AID 686970 | Potency, µM (top dose mostly 46.1 µM), for inactives: at the highest dose activity, negative = less viability, hits mostly cytotoxic;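 note: NT is the 2HG producing partner of a matched IDH1 knockdown line; 0% = DMSO-treated cells and -100% = media-only wells without cells; nearly all actives have a fitted effect of over 55% in size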
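Fibrosarcoma NT cells, 750 per well in 5% FBS RPMI, were exposed to compound for 48 hours. Viability: CellTiter-Glo luminescence.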
DT40 TDP1 CPT – DT40-hTDP1 cell growth loss with CPT | chicken DT40 Tdp1-/-;hTDP1 cells + 20 nM CPT, ATP luminescence, 48 h | Potency, µM (highest dose often 46.2 µM), for inactives: at the highest dose activity change, negative = growth inhibition, hits mostly inhibitors | 12% of 420,000 active | AID 686979; note: nearly all actives have a fitted effect of over 55% in size
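Chicken DT40 Tdp1-/- cells complemented with human TDP1, 400 cells/well, exposed to compounds plus 20 nM camptothecin for at least 48 h at 37 C; viability read as ATP content by CellTiter-Glo luminescence.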
KB-3-1 cytotox – kills parental KB-3-1 adenocarcinoma cells | KB-3-1 viability, CellTiter-Glo ATP luminescence, 72 h | Potency, µM (titrated, usually from 46.1 µM), most hits filed as cytotoxic | 1.4% of 400,000 active; note: nearly all actives have a fitted effect of over 60% in size
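Viability of parental KB-3-1 cells, measured by CellTiter-Glo luminescence, followed a 72 h incubation at 37 °C with pinned compounds in phenol-red-free DMEM containing 10% FBS.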
HT1080 IDH1KD tx – kills HT-1080 cells with IDH1 knockdown. 2% of 360,000 active. HT-1080 IDH1 knockdown viability, ATP luminescence, 48 h. Potency, µM (series often up to 46.1 µM), for inactives: at the highest dose activity, negative = toxicity, actives largely listed as cytotoxic;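 note: 0% = DMSO wells and -100% = cell-free medium wells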
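IDH1KD HT-1080 cells, 750/well, RPMI + 5% FBS; compound pinned after 2 h settling; 48 h, 37 °C; CellTiter-Glo luminescence; % activity normalised to DMSO and no-cell wells; curves fitted, classed by r2 and efficacy.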
KB-V1 MDR tox – kills drug-selected multidrug resistant KB-V1 cells; 3.4% of 400,000 active; KB-V1 MDR cells viability, CellTiter-Glo, 72 h; AID 1347076; Potency, µM (highest dose often 46.1 µM), hits mostly cytotoxic; note: nearly all actives have a fitted effect of over 60% in size
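Readout: CellTiter-Glo luminescence, 10 min after addition. Cells: KB-V1 MDR subline, 72 h at 37 degrees C with compound. Analysis: corrected, normalized data fitted to concentration-effect curves.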
An asterisk follows results filed as active; i = inactive; u = inconclusive; x = no result shown; ! = a repeat was not active; [ ] = remark or other dose. Most compounds without a hit are left out; they make up all but 19% or so of the library. Calls come from the whole dose curve; as a rule, active = well fitted curve in the direction sought with a large enough effect; inconclusive = small, poorly fitted or top-dose-only effect, or another doubt; inactive = no such curve, though single readings can be large; an effect the other way counts as inactive or inconclusive. Unless noted, % is set by controls: 0 for no effect and ±100 for the full control effect; potency is the fitted concentration of half-maximal effect.

SMILES	DT40 TDP1 no CPT	HT1080-NT tox	DT40 TDP1 CPT	KB-3-1 cytotox	HT1080 IDH1KD tx	KB-V1 MDR tox
c1ccc(OCCNc2nc(NCC3CC3)nc3ccsc23)cc1	4.6µM*	21µM*	4.6µM*	i	u	u
CC(C)(C)C1CCc2oc3ccc(NS(=O)(=O)c4ccc(C(=O)O)cc4)cc3c2C1 (stereo not drawn)	-10%	x	-2%	x	x	x
COc1cccc(-c2cc(C(F)(F)F)nc(-n3cc(Cl)cn3)n2)c1	16µM*	22%	u	i	23%	i
COc1cccc(NC(=O)CN(Cc2ccccc2)S(=O)(=O)c2ccc3nc(C)sc3c2)c1	26µM*	x	u	i	x	i
Cc1ccc(Cn2c(C)c(C(=O)NCC(C)C)sc2=O)cc1	u	3%	u	i	-1%	13µM*
Cc1ccc(CNc2nc(CN3CCNC(=O)C3)nc3ccccc23)o1	-22%	x	u	x	x	x
S=C(NCCc1ccccc1)Nc1ccc(Cl)cc1	4.6µM*	-13%	21µM*	i	-22%	u
CCN(c1ccc(OC)cc1)S(=O)(=O)c1cc(-c2cc(C)no2)ccc1C(C)C	21µM*	-7%	u	u	-14%	u
O=C(c1cnn2c(C(F)F)cc(-c3ccccc3)nc12)N1CCCCC1c1cccnc1 (stereo not drawn)	u	12%	15µM*	i	2%	i
COc1ccccc1CN1CCC2(CC1)c1ccccc1[C@@H](NC(=O)c1ccco1)[C@@H]2OC	-24%	x	-17%[9.04 µM]	x	x	x
CC(CN1CC(=O)NC(=O)C1)N1CC(=O)NC(=O)C1 (stereo not drawn)	u	-6%	u	u	-1%	i
COc1cc(NC(=O)c2cc(-c3ccccc3)on2)cc(OC)c1OC	13µM*	3%	u	u	1%	u
CCCc1nc2ccccc2n1CCc1ccccc1	21µM*	-7%	29µM*	i	1%	u
O=C(Nc1ccc(-c2ccccc2)cc1)Nc1nnc(-c2ccncc2)s1	x	x	x	u	x	i
COc1ccc(S(=O)(=O)N(CCc2ccccc2)CC(=O)Nc2cc(Cl)ccc2C)cc1	u	x	u	i	x	i
Oc1ccc(/C=C/c2ccc3ccccc3n2)cc1	21µM*	-21%	23µM*	u	-21%	i
Cc1cccc(C)c1C(OCCN(C)C)C1CCCCC1 (stereo not drawn)	u	-4%	18µM*	i	0%	u
COc1ccc(-n2c(SCC(=O)Nc3ccc([N+](=O)[O-])cc3OC)nc3ccccc32)cc1	u	-2%	-23%	i	0%	i
NC(=O)CN1CCN(c2ccccc2F)CC1	-13%	-1%	7%	i	12%	i
CC(=O)/C(C#N)=C1\NC(=O)C(Cc2ccccc2Cl)S1 (stereo not drawn)	u	-23%	u	3.3µM*	3.7µM*	u
CCN(CC)c1ccc(S(=O)(=O)N2CCOCC2)cc1NC(=O)COC(=O)/C=C/c1ccc(O)c(OC)c1	21µM*	2%	u	i	-7%	i
Cc1ccc(Cl)cc1NC1=C/C(=N\S(=O)(=O)c2cccs2)c2ccccc2C1=O	2.9µM*	3.7µM*	5.2µM*	3.3µM*!	4.6µM*	9.2µM*!
